# Reference: the supplement of paper PMC8728848
# Only a selection was taken, and the strongest signals are over-represented in it overall.
# B1: EUL D1A second (Oryza sativa) (protein)
# chain: GAATACTIGGVPVHTVRVFSAAGEDYCLTVRNGTACLAPKNPRDDYQHWIKDMRHSNKIRDEEGYPAFALVNKVTGEAIKHSTGQGHPVKLVPYNPEYQDESVLWTESKDVGKGFRCIRMVNNIYLNFDAFHGDKDHGGIHDGTEIVLWKWCEGDNQRWKILPWILEQKLISEEDLNSAVDHHHHHH
# Columns and labels:
# Assay in all cases: glycan array binding signal (z-score within array); higher = stronger binding
# Conditions in all cases: glycan notation: IUPAC condensed, linker removed
# [1] = biological target: Neu5Ac(a2-6)Gal(b1-4)GlcNAc(b1-3)Gal(b1-4)GlcNAc
# How it was run: (§1)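 Columns mapping to the same glycan were averaged after glycan names were converted to IUPAC-condensed notation. The data come from 3228 arrays in the Consortium for Functional Glycomics database, limited to those with an available protein sequence. Binding is reported as a within-array Z-score averaged across arrays of one protein sequence and across linkers.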
# [2] = biological target: Neu5Ac(a2-6)Gal(b1-4)GlcNAc(b1-3)Gal(b1-4)GlcNAc(b1-3)Gal(b1-4)GlcNAc
# How it was run: as §1
# [3] = biological target: Neu5Ac(a2-6)Gal(b1-4)GlcNAc(b1-3)[Neu5Ac(a2-6)Gal(b1-4)GlcNAc(b1-6)]GalNAc
# How it was run: as §1
# [4] = biological target: Neu5Ac(a2-6)Gal(b1-4)GlcNAc(b1-6)[Gal(b1-3)GlcNAc(b1-3)]Gal(b1-4)Glc
# How it was run: as §1
# [5] = biological target: Neu5Ac(a2-6)GlcNAc(b1-4)GlcNAc
# How it was run: as §1
# [6] = biological target: Neu5Ac(a2-8)Neu5Ac(a2-3)[GalNAc(b1-4)]Gal(b1-4)Glc
# How it was run: as §1
# [7] = biological target: Neu5Gc(a2-3)Gal(b1-4)Glc
# How it was run: as §1
binder,measurement,setting,value
B1,glycan array binding signal (z-score),[1],0.827
same,glycan array binding signal (z-score),[2],-2.05
same,glycan array binding signal (z-score),[3],2.81
same,glycan array binding signal (z-score),[4],0.242
same,glycan array binding signal (z-score),[5],-0.238
same,glycan array binding signal (z-score),[6],0.083
same,glycan array binding signal (z-score),[7],0.509
